A short description of assay [1]: Nuclear factor erythroid 2-related factor 2/antioxidant responsive element (Nrf2/ARE) small molecule agonists: qHTS cell viability counter screen in human keratinocytes (AID 1919968; active means well fitted curve in the direction sought with a large enough effect in the repeat runs; an effect the other way counts as inactive or inconclusive; further: nearly all actives have a fitted effect of over 55% in size). In short, it runs like this:
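Stably transfected HaCaT (KeratinoSens), 1,500/well. Test agents in DMSO were applied for 23 h, 37 C/5% CO2. CellTiter-Fluor was incubated 1 h before the fluorescence read.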
(In general: qHTS replaces the single test concentration by a dilution series.)

Assay [2] is described as follows: Nuclear factor erythroid 2-related factor 2/antioxidant responsive element (Nrf2/ARE) small molecule agonists: luciferase reporter gene qHTS assay in human keratinocytes (AID 1919969). Further: nearly all actives have a fitted effect of over 35% in size. Background: A reporter such as luciferase makes a cellular process visible.
The target of assay [3] is Gonadotropin-releasing hormone receptor (Homo sapiens) (UniProt P30968). In words: Human gonadotropin-releasing hormone receptor (GnRHR) small molecule agonists, calcium flux assay in GnRHR-HEK293 cells (AID 1920063). Further: nearly all actives have a fitted effect of over 35% in size. Summed up:
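Stable human GnRHR HEK293 line. 18 h plating, then calcium dye for 1 h at 37 C. Agonist-mode compound addition from DMSO stocks; fluorescence monitored 3 min.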
Background: Calcium flux is commonly read through the fluorescence of an indicator in the cells.

The target in assay [4] is KiSS-1 receptor (Homo sapiens) (UniProt Q969F8). In words: Human kisspeptin (KISS1R) small molecule agonists, calcium flux assay in KISS1R-HEK293 cells (AID 1920064; active means well fitted curve in the direction sought with a large enough effect in the repeat runs; an effect the other way counts as inactive or inconclusive). Summed up:
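After overnight (18 h) culture at 37 C/5% CO2, human KISS1R-HEK293 cells received calcium dye for 1 h, then test compound; emission at 540 nm (excitation 480 nm) was tracked for 3 min.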

The nature of assay [5]: G protein-coupled receptor (GPCR) small molecule agonists, calcium flux assay: HEK293 wild type cell line counter screen (AID 1920065). In short, it runs like this:
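Following 18 h incubation at 37 C/5% CO2, plates got calcium dye for 1 h; compounds, ATP or DMSO were then pinned in and fluorescence followed kinetically (480/540 nm).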

Assay [6] can be described thus: p53 small molecule agonists, cell-based qHTS assay with human liver microsomes (AID 1963577).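 Further: p53 response element beta-lactamase reporter cells with liver microsomes plus NADPH.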 In short, it runs like this:
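Reporter activation was measured by LiveBLAzer fluorescence intensity in p53RE-bla cells, which had been exposed to compounds for 16 h at 37 C alongside 0.5 mg/mL human liver microsomes and 0.5 mg/mL NADPH (final concentrations).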

A short description of assay [7]: p53 small molecule agonists, cell-based qHTS assay with rat liver microsomes (AID 1963578). Summed up:
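Compound in DMSO added to p53RE-bla cells 5 h post-plating; rat microsomes/NADPH 0.5 mg/mL final; 16 h, 37 C; LiveBLAzer 2 h RT.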

A short description of assay [8]: p53 small molecule agonists, cell-based qHTS assay with rat liver microsomes: qHTS cell viability counter screen (AID 1963580). Further: nearly all actives have a fitted effect of over 45% in size. Summed up: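 Luminescent ATP readout (CellTiter-Glo, 30 min at room temperature) reports viability of p53RE-bla HCT-116 cells after 16 h at 37 C with test compounds under metabolic activation by rat liver microsomes and NADPH at 0.5 mg/mL final each.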

The nature of assay [9]: p53 small molecule agonists, cell-based qHTS assay: qHTS cell viability counter screen (AID 1963581). Further: nearly all actives have a fitted effect of over 45% in size. In short, it runs like this:
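qHTS counter screen: 16 h compound exposure at 37 C of p53RE-bla HCT-116 cells (4,000 per well, seeded 5 h prior), cell viability by ATP luminescence.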

Assay [10] concerns the target 5-hydroxytryptamine receptor 2A (Homo sapiens) (UniProt P28223). In words: 5-hydroxytryptamine receptor 2A (HTR2A) small molecule antagonists, cell-based qHTS assay (AID 1963586). Further: nearly all actives have a fitted effect of over 45% in size. In short, it runs like this: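 CHO cells stably expressing human HTR2A were plated for 18 h at 37 C, then loaded with calcium dye for 1 h. Compounds were preincubated 5 min at room temperature before DOI (4 nM solution) was added. Kinetic fluorescence was read for 3 min.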

Assay [11] has the same target. In words: 5-hydroxytryptamine receptor 2A (HTR2A) small molecule agonists, cell-based qHTS assay (AID 1963587). Further: nearly all actives have a fitted effect of over 30% in size. In short, it runs like this:
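HTR2A-CHO cells, plated 18 h at 37 C/5% CO2, dye-loaded 1 h at 37 C; compounds in DMSO added by pin tool (agonist mode). Intracellular calcium flux read as kinetic fluorescence on FDSS over 2 min at 1 s intervals.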

Assay [12] addresses Muscarinic acetylcholine receptor M1 (Homo sapiens) (UniProt P11229). The experiment in a line: Cholinergic receptor muscarinic 1 (CHRM1) small molecule antagonists, cell-based qHTS assay (AID 1963588). Further: nearly all actives have a fitted effect of over 40% in size. Further: potency means the concentration at half of the fitted maximal effect. Summed up: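 Compounds were tested at 15 concentrations in three independent runs. Dye-loaded CHRM1-CHO cells were exposed 5 min at room temperature before stimulation by acetylcholine added at 50nM. Intracellular calcium was read kinetically on FDSS for 3 min.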

For assay [13] the target is unchanged. The experiment in a line: Cholinergic receptor muscarinic 1 (CHRM1) small molecule agonists, cell-based qHTS assay (AID 1963589). Further: nearly all actives have a fitted effect of over 35% in size. In short, it runs like this:
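Kinetic fluorescence (1 s intervals) of calcium-sensitive dye in human M1 CHO cells after compound addition; cells pre-incubated 18 h at 37 C/5% CO2 and dye-loaded 1 h.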

Assay [14] in a line: cAMP Responsive Elements (CRE) small molecule agonists, cell-based qHTS assay (AID 1963590). Summed up: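 Test agents in DMSO were incubated 3 h at 37 C/5% CO2 with CRE-bla HEK 293T cells seeded 18 h earlier; LiveBLAzer B/G FRET substrate was added and read after 2 h at room temperature.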
Assay [15] addresses Beta-2 adrenergic receptor (Homo sapiens) (UniProt P07550). In words: Adrenergic beta2 receptor (ADRB2) small molecule antagonists, cell-based qHTS assay (AID 1963592). Further: series mostly up to about 92 µM; nearly all actives have a fitted effect of over 50% in size. Summed up:
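Assay format: CHO-ADRB2 cells, 18-20hr seeding at 37C/5% CO2, then compound plus 1nM isoproterenol agonist mix for 0.5hr RT. Homogeneous time-resolved fluorescence cAMP detection after 1hr, expressed as 665/615 nm ratio.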

In assay [16] the target is D(2) dopamine receptor (Homo sapiens) (UniProt P14416). In words: Dopamine D2 receptor (DRD2) small molecule agonists, cell-based qHTS assay (AID 1963594). Further: nearly all actives have a fitted effect of over 35% in size. Summed up:
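HEK293 cells stably expressing DRD2 were cultured 24 h at 37 C, then given Ro20-1724 (0.1 mM final) and compounds for 10 min at room temperature. NKH477 (200nM) was then added for 30 min. cAMP was read by HTRF.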

The target is the same in assay [17]. In words: Dopamine D2 receptor (DRD2) small molecule antagonists, cell-based qHTS assay (AID 1963595; active means well fitted inhibition curve with a large enough effect in the signal ratio in the repeat runs, with a control signal flat; the % refers to the signal ratio). Summed up: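 Antagonism was scored as restored cAMP in HEK293-DRD2 cells. These cells were stimulated with 200 nM NKH477 and 12 nM quinpirole for 30 min at room temperature, in the presence of 0.1 mM Ro20-1724.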
A short description of assay [18]: p53 small molecule agonists, cell-based qHTS assay (AID 1963582; active means well fitted activation curve with a large enough effect in the signal ratio in the repeat runs, not every such curve was filed as active; the % refers to the signal ratio). In short, it runs like this:
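Measured: fluorescence from cleaved LiveBLAzer substrate. System: p53RE-bla cells, 16 h compound treatment at 37 C, 2 h substrate step at room temperature.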

Assay [19] can be described thus: cAMP Responsive Elements (CRE) small molecule antagonists, cell-based qHTS assay (AID 1963591; active means well fitted inhibition curve with a large enough effect in the signal ratio in the repeat runs, not every such curve was filed as active; the % refers to the signal ratio). Summed up: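 Reporter line CRE-bla HEK 293T in dialyzed-FBS DMEM; cells preincubated 18 h, treated 3 h with compound plus NKH477 (0.25 uM final); LiveBLAzer FRET, 2 h RT.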
Assay [20] has as its target Beta-2 adrenergic receptor (Homo sapiens) (UniProt P07550). In words: Adrenergic beta2 receptor (ADRB2) small molecule agonists, cell-based qHTS assay (AID 1963593).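 Further: CHO cells stably overexpressing human ADRB2.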 Summed up: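 CHO cells stably over-expressing ADRB2 were plated overnight at 37C, then dosed with compounds plus a stimulation mix containing 100uM IBMX and 25uM Ro-20-1724 for 0.5hr at room temperature. cAMP was measured by HTRF competition, 1hr.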

Values without a mark were called inactive. Records with an inconclusive call do not appear. Calls of active or inactive are those of the source. Unless noted, the call rests on the fitted dose curve.

Muscarinic acetylcholine receptor M1 (Homo sapiens), sequence (P11229 whole entry, looked up): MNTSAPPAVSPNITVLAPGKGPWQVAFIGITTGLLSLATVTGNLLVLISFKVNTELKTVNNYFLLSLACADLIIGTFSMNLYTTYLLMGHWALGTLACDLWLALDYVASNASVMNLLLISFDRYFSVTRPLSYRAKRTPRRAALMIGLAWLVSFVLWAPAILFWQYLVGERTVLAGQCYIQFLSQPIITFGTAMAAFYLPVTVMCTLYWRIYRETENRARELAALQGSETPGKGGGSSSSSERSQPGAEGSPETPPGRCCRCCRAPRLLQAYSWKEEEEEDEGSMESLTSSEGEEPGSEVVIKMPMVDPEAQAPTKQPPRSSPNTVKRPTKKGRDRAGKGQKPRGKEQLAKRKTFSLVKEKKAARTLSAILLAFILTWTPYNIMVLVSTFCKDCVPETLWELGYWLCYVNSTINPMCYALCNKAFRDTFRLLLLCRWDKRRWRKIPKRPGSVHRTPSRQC
KiSS-1 receptor (Homo sapiens), sequence (Q969F8 whole entry, looked up): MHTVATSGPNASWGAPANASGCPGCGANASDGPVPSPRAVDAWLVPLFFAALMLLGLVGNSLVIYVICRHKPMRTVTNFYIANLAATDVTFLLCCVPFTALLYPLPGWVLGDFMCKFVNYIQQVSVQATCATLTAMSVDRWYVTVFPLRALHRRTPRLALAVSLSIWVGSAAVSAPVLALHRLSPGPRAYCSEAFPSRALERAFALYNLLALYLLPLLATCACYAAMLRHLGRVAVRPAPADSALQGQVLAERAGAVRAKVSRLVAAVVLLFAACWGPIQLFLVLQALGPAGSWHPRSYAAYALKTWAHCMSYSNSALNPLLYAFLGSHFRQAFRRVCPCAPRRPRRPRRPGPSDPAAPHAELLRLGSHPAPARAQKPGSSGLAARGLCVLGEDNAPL
Beta-2 adrenergic receptor (Homo sapiens), sequence (P07550 whole entry, looked up): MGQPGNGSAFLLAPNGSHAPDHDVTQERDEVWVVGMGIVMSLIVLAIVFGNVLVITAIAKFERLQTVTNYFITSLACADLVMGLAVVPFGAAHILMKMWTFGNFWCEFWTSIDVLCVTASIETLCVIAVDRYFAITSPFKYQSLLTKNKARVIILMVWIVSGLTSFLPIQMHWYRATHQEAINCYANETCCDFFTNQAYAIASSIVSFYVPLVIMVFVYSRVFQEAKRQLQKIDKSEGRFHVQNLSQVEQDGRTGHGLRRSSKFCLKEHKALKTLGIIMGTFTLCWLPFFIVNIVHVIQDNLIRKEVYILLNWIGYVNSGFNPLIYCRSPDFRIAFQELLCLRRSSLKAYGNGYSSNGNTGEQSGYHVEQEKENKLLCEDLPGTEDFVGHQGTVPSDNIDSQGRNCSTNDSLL
D(2) dopamine receptor (Homo sapiens), sequence (P14416 whole entry, looked up): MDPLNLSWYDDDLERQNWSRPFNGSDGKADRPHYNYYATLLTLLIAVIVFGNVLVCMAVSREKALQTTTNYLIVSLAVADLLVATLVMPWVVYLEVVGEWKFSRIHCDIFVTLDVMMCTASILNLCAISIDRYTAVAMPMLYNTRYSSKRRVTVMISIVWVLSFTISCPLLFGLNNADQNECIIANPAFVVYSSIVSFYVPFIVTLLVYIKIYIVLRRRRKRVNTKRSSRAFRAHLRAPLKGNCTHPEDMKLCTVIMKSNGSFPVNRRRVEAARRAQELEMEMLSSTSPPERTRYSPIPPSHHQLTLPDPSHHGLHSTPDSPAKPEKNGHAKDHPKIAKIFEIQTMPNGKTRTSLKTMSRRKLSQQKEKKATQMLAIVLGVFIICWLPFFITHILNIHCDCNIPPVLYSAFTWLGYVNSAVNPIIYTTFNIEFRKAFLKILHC
Gonadotropin-releasing hormone receptor (Homo sapiens), sequence (P30968 whole entry, looked up): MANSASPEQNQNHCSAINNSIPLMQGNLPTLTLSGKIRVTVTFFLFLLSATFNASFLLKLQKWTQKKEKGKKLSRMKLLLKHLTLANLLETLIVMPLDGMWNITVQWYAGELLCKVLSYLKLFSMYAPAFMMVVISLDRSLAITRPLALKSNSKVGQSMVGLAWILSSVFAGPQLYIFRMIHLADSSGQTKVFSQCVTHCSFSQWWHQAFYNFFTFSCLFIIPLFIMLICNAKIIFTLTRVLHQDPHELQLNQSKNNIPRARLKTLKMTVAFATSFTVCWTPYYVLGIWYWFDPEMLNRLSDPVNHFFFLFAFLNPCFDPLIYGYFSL
5-hydroxytryptamine receptor 2A (Homo sapiens), sequence (P28223 whole entry, looked up): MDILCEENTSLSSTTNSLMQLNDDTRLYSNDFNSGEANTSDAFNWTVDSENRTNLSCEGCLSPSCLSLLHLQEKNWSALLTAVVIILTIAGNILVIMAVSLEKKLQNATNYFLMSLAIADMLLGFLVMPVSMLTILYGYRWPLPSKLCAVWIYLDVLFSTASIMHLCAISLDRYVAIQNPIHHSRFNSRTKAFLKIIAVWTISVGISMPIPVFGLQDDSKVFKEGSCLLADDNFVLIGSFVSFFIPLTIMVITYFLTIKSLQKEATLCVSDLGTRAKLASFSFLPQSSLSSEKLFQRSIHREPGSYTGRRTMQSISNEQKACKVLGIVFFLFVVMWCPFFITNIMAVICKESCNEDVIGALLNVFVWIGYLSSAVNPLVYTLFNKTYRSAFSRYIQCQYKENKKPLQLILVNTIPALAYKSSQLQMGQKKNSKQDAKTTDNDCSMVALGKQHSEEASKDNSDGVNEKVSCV

Take `c1ccc(CNCCNCc2ccccc2)cc1`: the Potency entry in [1], in [2], in assay [3], in assay [6], in assay [7] and in [8] was “inactive” throughout. Besides, the Potency entry in [9], in assay [10], in assay [11], in assay [12], in assay [13] and in assay [14] was “inactive” in each case. Also, the Potency entry in [15], in [16] and in assay [17] was “inactive” each time. The result in assay [4] and in assay [5] was inactive.
For the compound `CN1C(=O)OC(C)(C)C1=O`, the Potency entry in [1], in [2], in assay [3], in assay [6], in assay [7] and in assay [8] was “inactive” each time. The Potency entry in assay [9], in [18], in assay [14], in assay [15], in [16] and in assay [17] was “inactive” in each case. Also, the outcome in [4] and in assay [5] was inactive.
For `Nc1nc2c(ncn2COCCO)c(=O)[nH]1`, the Potency entry in assay [1], in assay [2], in assay [3], in assay [6], in assay [7] and in assay [8] was “inactive” each time. In addition, the Potency result in assay [9], in [18], in [14], in [19], in assay [15] and in assay [20] was “inactive” throughout. Further, the outcome in [4] and in assay [5] was inactive.
Turning to `O=Cc1cccc(Br)c1`, the Potency entry in [1], in assay [2], in [3], in [6], in assay [7] and in assay [8] was “inactive” throughout. The Potency result in assay [9], in assay [10], in [11], in assay [12], in [13] and in assay [14] was “inactive” in each case. Besides, the Potency result in assay [19], in assay [15], in assay [20], in [16] and in assay [17] was “inactive” throughout. Moreover, the outcome in assay [4] and in assay [5] was inactive.
In the case of `CC(C)CCCCCCOC(=O)c1ccc(C(=O)OCCCCCCC(C)C)c(C(=O)OCCCCCCC(C)C)c1`, the Potency result in [1], in [2], in assay [3], in [6], in [7] and in assay [8] was “inactive” in each case. The Potency entry in [9], in assay [10], in assay [11], in assay [12], in assay [14] and in assay [19] was “inactive” each time. The Potency entry in assay [15] and in assay [16] was “inactive” throughout. For the same compound, the result in assay [4] and in assay [5] was inactive.
For the compound `CC(C)C(=O)Nc1cccc(C(F)(F)F)c1`, the Potency entry in assay [1], in assay [2], in assay [3], in [6], in [7] and in [8] was “inactive” each time. Further, the Potency entry in assay [9], in [10], in [11], in assay [13], in assay [14] and in assay [19] was “inactive” in each case. For the same compound, the Potency result in assay [15] and in assay [17] was “inactive” each time. The outcome in assay [4] and in assay [5] was inactive.
On to `CC(C)(C)C(=O)NCCCC(=O)O`, for which the Potency result in assay [1], in assay [2], in assay [3], in [6], in [7] and in assay [8] was “inactive” throughout. Moreover, the Potency result in [9], in assay [18], in assay [11], in [12], in assay [13] and in [14] was “inactive” each time. The Potency entry in assay [19], in [20], in assay [16] and in assay [17] was “inactive” in each case. For the same compound, the outcome in [4] and in assay [5] was inactive.
Regarding `CN(CCOc1ccc(NS(C)(=O)=O)cc1)CCc1ccc(NS(C)(=O)=O)cc1`, the Potency result in assay [1], in assay [2], in [3], in assay [6], in assay [7] and in assay [9] was “inactive” throughout. Moreover, the Potency result in assay [10], in assay [11], in assay [13], in assay [14], in assay [19] and in assay [15] was “inactive” each time. In addition, the Potency entry in assay [16] and in assay [17] was “inactive” in each case. In addition, the outcome in assay [4] and in assay [5] was inactive. Also, the Potency in assay [12] is 8.18 µM (active).

The record behind these values is PubChem BioAssay (Tox21).
